# Inconclusive results are not listed. A call without a number means that no potency is given here. Values without a mark were called inactive. Activity calls are given as the source filed them. Calls come from the whole dose curve; as a rule, active = well fitted cell-killing curve with a large enough effect in the repeat runs; inconclusive = weak or mixed curves, or effect the other way; inactive = flat fitted curve, though single readings scatter.
# How the values were obtained:
# [1] = cAMP Responsive Elements (CRE) small molecule antagonists, cell-based qHTS assay: qHTS cell viability counter screen (AID 2060913); note: nearly all actives have a fitted effect of over 40% in size
# Summary of the method: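 CRE-bla HEK293T cells (2,000/well, 18 h) given compound plus NKH477 0.25 uM final for 3 h at 37C; viability counter-screen by CellTiter-Glo luminescence in same wells after 30 min.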
# [2] = cAMP Responsive Elements (CRE) small molecule agonists, cell-based qHTS assay: qHTS cell viability counter screen (AID 2060914);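 note: viability read after 3 h of compound exposure; nearly all actives have a fitted effect of over 50% in size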
# Summary of the method: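 HEK 293T CRE-bla; DMEM + 10% dialyzed FBS, 25 mM HEPES; 18 h pre-incubation; compound 3 h, 37 °C/5% CO2; CellTiter-Glo added after reporter read; luminescence after 30 min RT.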
# Potency is the fitted concentration of half-maximal effect.
Compound,Potency [1],Potency [2],"viability change, negative = cytotoxic [1]","activity change, negative = cytotoxicity [2]"
CCOC(=O)[C@H](CCc1ccccc1)N[C@@H](C)C(=O)N1[C@H](C(=O)O)C[C@@H]2CCC[C@@H]21,inactive,inactive,,
O=C1c2ccccc2C(=O)C1c1ccc2ccccc2n1,inactive,inactive,,
CC(CN=Cc1ccccc1O)N=Cc1ccccc1O (stereo unspecified),inactive,inactive,,
CCOC(=O)CS,inactive,inactive,,
c1ccc(-c2ccccc2-c2ccccc2)cc1,inactive,inactive,,
NC(Cc1ccc(F)cc1)C(=O)O (stereo unspecified),,,19.3% [at 8.39 µM],0.316% [at 8.39 µM]
CS(=O)(=O)c1ccc([C@@H](O)[C@@H](CO)NC(=O)C(Cl)Cl)cc1,inactive,inactive,,
C=CCCCCCCCCCCC,,,-1.65% [at 8.39 µM],-4.53% [at 8.39 µM]
CCCOC(=O)c1cc(O)c(O)c(O)c1,inactive,inactive,,
O=c1[nH]cnc2c1ncn2[C@@H]1O[C@H](CO)[C@@H](O)[C@H]1O,inactive,inactive,,
O=c1c(O)c(-c2ccc(O)cc2O)oc2cc(O)cc(O)c12,inactive,inactive,,
Cc1scc2c1N(C(=O)CN1CCN(C)CC1)c1ccccc1NC2=O,inactive,inactive,,
CCO,inactive,inactive,,
CC/C=C\CCOC(=O)CCCCC,inactive,inactive,,
NC(=S)Nc1cccc2ccccc12,,,19.4% [at 8.39 µM],-4.32% [at 8.39 µM]
CCOc1c(N2CCOCC2)cnn(C)c1=O,inactive,inactive,,
OCCN1CCN(CCCN2c3ccccc3C=Cc3ccccc32)CC1,inactive,inactive,,
CC(=O)O[C@H](CC(=O)[O-])C[N+](C)(C)C,inactive,inactive,,
CCN(CC)CCNc1ccc(CO)c2sc3ccccc3c(=O)c12,inactive,inactive,,
NC(N)=O,inactive,inactive,,
CCOC(N)=O,inactive,inactive,,
c1ccc(C(O[C@H]2CCCN(CCc3ccc4c(c3)OCO4)C2)c2ccccc2)cc1,inactive,inactive,,
CNC(=O)Oc1ccc2c(c1)[C@]1(C)CCN(C)[C@@H]1N2C,inactive,inactive,,
N#Cc1ccc(C2CCCc3cncn32)cc1 (stereo unspecified),inactive,inactive,,
O=C1OC(=O)c2cc(-c3ccc4c(c3)C(=O)OC4=O)ccc21,inactive,inactive,,
F[B-](F)(F)F,inactive,inactive,,
[Cl][Bi]([Cl])([c]1ccccc1)([c]1ccccc1)[c]1ccccc1,30.5 µM (active),43 µM (active),,

Compound,Potency [1],Potency [2],"viability change, negative = cytotoxic [1]","activity change, negative = cytotoxicity [2]"
C=C(C)C(=O)OCCCCCC,inactive,inactive,,
CC(C)c1ccc(C(=O)N=C(N)N)cc1S(C)(=O)=O,inactive,inactive,,
O=C(O)c1ccccc1NCCc1ccccc1,inactive,inactive,,
Cc1cnc(C(=O)NCCc2ccc(S(=O)(=O)NC(=O)NC3CCCCC3)cc2)cn1,inactive,inactive,,
CC/C=C\CC/C=C/CO,inactive,inactive,,
CCN(CC)c1ccc2c(-c3ccccc3C(=O)O)c3ccc(=[N+](CC)CC)cc-3oc2c1,inactive,inactive,,
S=c1nccc[nH]1,inactive,inactive,,
CC(C)Nc1ccccc1,inactive,inactive,,
CC(=O)Nc1ccc2c(c1)Cc1cc(NC(C)=O)ccc1-2,inactive,inactive,,
CCN(CCO)c1cccc(C)c1,inactive,inactive,,
Clc1ccc2c(c1)Nc1ccccc1S2,inactive,inactive,,
CCCCCc1cccc(=O)o1,inactive,inactive,,
O=[N+]([O-])c1cccc(S(=O)(=O)NCCNS(=O)(=O)c2cccc([N+](=O)[O-])c2)c1,inactive,inactive,,
C=C[Si](C)(C)O[Si](C)(C)C=C,inactive,inactive,,
CN(C)CCCN(C)CCCN(C)C,inactive,inactive,,
Cc1cccnc1,inactive,inactive,,
C[C@@H]1[C@H](O)[C@@H](C)/C=C/C=C\C=C\C=C\C=C\C=C\C=C\[C@H](O[C@@H]2O[C@H](C)[C@@H](O)[C@H](N)[C@@H]2O)C[C@@H]2O[C@](O)(C[C@@H](O)C[C@@H](O)[C@H](O)CC[C@@H](O)C[C@@H](O)CC(=O)O[C@H]1C)C[C@H](O)[C@H]2C(=O)O (stereo in doubt),inactive,inactive,,
Oc1ccc2c(c1)-c1ccccc1C2,inactive,inactive,,
CN/C(=C\[N+](=O)[O-])NCCSCc1ccc(CN(C)C)o1,inactive,inactive,,
CCN1CN(CC)CN(CC)C1,inactive,inactive,,
O=C(O)CNCC(=O)O,,,19.6% [at 8.39 µM],-11.1% [at 8.39 µM]
O=Nc1ccc(O)cc1,inactive,inactive,,
O=C(O)C(S)C(S)C(=O)O (stereo unspecified),inactive,inactive,,
Cn1c(=O)c2c(ncn2C)n(C)c1=O,inactive,inactive,,
CCCCCCc1ccc(-c2ccc(C#N)cc2)cc1,inactive,inactive,,
CCCC(CCC)C(=O)O,inactive,inactive,,
